# “And” between values parts separate entries of the source, which are not always exact repeats. Equal values may be shown once. The source holds several records for some structures; these can differ, active in one and inactive in another. The source made the active and inactive calls. Unless noted, no rule for the calls is given here.
# Tests used:
# [1] = P. berghei load reduction in hepatocytes – cell-based, HepG2, luciferase luminescence, HepG2 viability, primary screen (AID 624349; in the data active = parasite load remaining mostly below about 12%, no sharp cut-off; inactive = mostly above about 10%;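 also: 100% = mean of DMSO negative control wells on the same plate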); details: P. berghei liver stage in HepG2, luciferase luminescence, concentration not given here; parasite load remaining: stronger effect = lower value; viability: measured here: HepG2 viability without parasites
# [2] = signal quenchers or enhancers, Cy5 substrate/SSB – biochemical, NIH Clinical Collection, E. coli SSB, artefact control for HCV NS3 helicase inhibitor project (AID 743268); details: Cy5-oligo bound E. coli SSB, fluorescence interference
# [3] = test system: Hepatitis C virus NS3 helicase; assay: blockers of NS3h binding to DNA – biochemical, fluorescence polarization, NIH Clinical Collection, primary screen (AID 743270); details: NS3 helicase binding to Cy5-dT15 DNA, stronger effect = higher value, concentration not given here
# [4] = biological target: Single-stranded DNA-binding protein (Escherichia coli (strain K12)) (UniProt P0AGE0); assay: SSB-ssDNA binding inhibitors – biochemical, fluorescence polarization, NIH Clinical Collection, counter-screen for HCV NS3 helicase inhibitor project (AID 743271; in the data active = inhibition above about 28%); details: E. coli SSB-DNA binding, stronger effect = higher value, concentration not given here
# [5] = compounds distorting NS3 helicase fluorescence signal – biochemical, NIH Clinical Collection, artefact control for HCV NS3 helicase inhibitor project (AID 743272); details: fluorescence interference counterscreen, HCV NS3 helicase assay; stronger effect = lower value;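 also: HCV NS3 helicase with a Cy5 labelled single stranded DNA probe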
# [6] = Wnt pathway potentiators raising nuclear beta-catenin – imaging, WNT3A-conditioned medium, mouse C2C12, NPC library, primary screen (AID 1117326; in the data active = nuclear beta-catenin stimulation mostly above about 4.2%, no sharp cut-off; inactive = mostly below about 10%); details: stronger effect = higher value
# [7] = stimulators of insulin release from INS-1E, primary screen, cell-based, 5 mM glucose, NPC library (AID 1117329;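 active = compound raises insulin release from rat beta cells at 5 mM glucose, no numeric limit stated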); details: rat INS-1E insulin secretion, at 10 µM, stronger effect = higher value
# [8] = growth inhibition of GSK3B-pretreated HCT116 cells – cell-based, CellTiter-Glo, 0.2 to 20 µM (AID 1117336;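 active = compounds lowering colon cancer cell viability after pretreatment blocking the GSK3B kinase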); details: HCT116 viability after GSK3B inhibitor, at 20 µM, stronger effect = higher value
# [9] = inhibition of endothelial tube formation, primary screen, imaging, VEGF stimulated, CD31 staining, tube area, NPC library (AID 1117340;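 active = compound that reduces growth-factor-driven endothelial tube area in a mixed cell culture, no cutoff stated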); details: VEGF-stimulated ADSC/ECFC co-culture, at 10 µM, stronger effect = higher value
# [10] = GLP1 release stimulators, primary, NCI-H716, NPC library (AID 1117341;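 active = compound raises GLP1 secretion from the human gut endocrine cells, with no numeric limit stated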); details: NCI-H716 cells, at 10 µM, stronger effect = higher value
# [11] = HCT116 colon cancer cell growth inhibition, primary screen, CellTiter-Glo luminescence, NPC library (AID 1117342;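 active = compounds that lower survival of HCT116 colon cancer cells in the luminescence readout, no numeric limit stated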); details: at 20 µM (top of the series)
# [12] = reduced SW480 viability measured with CellTiter-Glo, NPC library, primary (AID 1117343;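 active = compounds that lower viability of the colon cancer cells in the luminescence readout, with no numeric limit stated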); details: CellTiter-Glo luminescence; at 20 µM (top of the series)
# [13] = NPC library primary testing for decreased DLD-1 cell viability via CellTiter-Glo (AID 1117346;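 active = compounds that lower survival of DLD-1 colon cancer cells in the luminescence readout, no cutoff given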); details: DLD-1 viability, CellTiter-Glo luminescence; at 20 µM (top of the series)
# [14] = test system: Hepatitis C virus NS3 helicase; assay: blockers of NS3h binding to ssDNA – biochemical, fluorescence polarization, LOPAC1280 library, primary screen (AID 687035; in the data active = inhibition above about 37%); details: Purified HCV NS3 helicase, Cy5-dT15 ssDNA binding fluorescence polarization; stronger effect = higher value; concentration not given here
# [15] = compounds altering Cy5-DNA-NS3h complex signal – biochemical, LOPAC1280, artefact control for HCV NS3 helicase inhibitor project (AID 687037); details: Cy5-DNA-NS3h complex fluorescence interference counterscreen
# [16] = test system: Neuropilin-2 / VEGF-C interaction (human); assay: small molecules blocking Neuropilin-2/VEGF-C interaction – biochemical, microplate binding format, z-score (AID 743281); details: microplate NRP2/VEGF-C binding assay; stronger effect = lower value
SMILES,parasite load remaining [1],viability [1],fluorescence ratio [2],inhibition [3],inhibition [4],fluorescence ratio [5],nuclear beta-catenin stimulation ([6]; at 10 µM),"nuclear beta-catenin stimulation ([6]; stimulation, at 2 µM)",insulin secretion stimulation [7],viability decrease [8],tube area decrease [9],GLP1 secretion stimulation [10],inhibition of viability [11],viability decrease (inhibition) [12],viability decrease (inhibition) [13],inhibition [14],fluorescence ratio (interference) [15],z-score [16],outcome [16]
C#C[C@]1(O)CC[C@H]2[C@@H]3[C@H](C)CC4=C(CCC(=O)C4)[C@H]3CC[C@@]21C,43.6% (inactive) and 8.38% (inactive),76.2% and 73.5%,0.99 (inactive),0.66% (inactive),1.18% (inactive),0.99 (inactive),7.4% (inactive),0.8%,-2.8% (inactive),45.5% (inactive),-5.2% (inactive),4.4% (inactive),-14.3% (inactive),109% (active),79.8% (active),–,–,–,–
CC(=O)O[C@H]1C[C@@H]2CC[C@@H]3[C@H](CC[C@@]4(C)[C@H]3C[C@H]([N+]3(C)CCCCC3)[C@@H]4OC(C)=O)[C@@]2(C)C[C@@H]1N1CCCCC1,67.6% (inactive) and 50.8% (inactive),76.1% and 73.5%,1 (inactive),-0.22% (inactive),5.91% (inactive),1 (inactive),-1.4% (inactive),-1.2%,0.6% (inactive),-4.1% (inactive),4.6% (inactive),13.2% (inactive),3.2% (inactive),-6.9% (inactive),-7.1% (inactive),–,–,–,–
CCCOc1ccc(C(=O)OCCN(CC)CC)cc1N,35.3% (inactive) and 89.5% (inactive) and 24.4% (inactive),102% and 98.4% and 98.5%,0.101 (active),-4.09% (inactive),0.29% (inactive),1.02 (inactive),1.3% (inactive),5.7%,1.5% (inactive),47.8% (inactive),-3.5% (inactive),-1% (inactive),74.2% (active),36% (inactive),90.1% (active),–,–,–,–
OCc1cc(C(O)CNCCCCCCOCCCCc2ccccc2)ccc1O (stereo unspecified),94.7% (inactive) and 45.6% (inactive) and 21.7% (inactive),96% and 67.2% and 65.5%,0.98 (inactive),-1.97% (inactive),-2.76% (inactive),1.01 (inactive),2.7% (inactive),0.3%,0.4% (inactive),-73.1% (inactive),27.2% (inactive),-0.4% (inactive),44.6% (inactive),46.4% (inactive),37.8% (inactive),2% (inactive),1 (inactive),-0.654 (inactive),–
CCOC(=O)O[C@]1(C(=O)OCCl)CC[C@H]2[C@@H]3CCC4=CC(=O)C=C[C@]4(C)[C@H]3[C@@H](O)C[C@@]21C,196% (inactive),72.9%,1.04 (inactive),-0.4% (inactive),4.52% (inactive),1.05 (inactive),-1.2% (inactive),-0.3%,7% (inactive),12.3% (inactive),-0.4% (inactive),0.9% (inactive),3.1% (inactive),0.5% (inactive),21.9% (inactive),–,–,–,–
CC(C)(C)NC(=O)[C@H]1CC[C@H]2[C@@H]3CC[C@H]4NC(=O)C=C[C@]4(C)[C@H]3CC[C@]12C,85.8% (inactive) and 62.9% (inactive) and 31.1% (inactive),103% and 63% and 78%,1.05 (inactive),0.4% (inactive),-2.41% (inactive),1.02 (inactive),5.2% (inactive),2%,0.6% (inactive),5.3% (inactive),8.2% (inactive),6.1% (inactive),5.67% (inactive),7.4% (inactive),-4% (inactive),–,–,–,–
CC(C)(C(=O)c1cccnc1)c1cccnc1,42.4% (inactive) and 90.8% (inactive) and 15.1% (inactive),102% and 94.8% and 117%,1.03 (inactive),1.36% (inactive),1.05% (inactive),0.96 (inactive),4.8% (inactive),1.3%,0.7% (inactive),-5.6% (inactive),4.4% (inactive),0.8% (inactive),0.97% (inactive),1.2% (inactive),-9.4% (inactive),–,–,–,–
Nc1nc(F)nc2c1ncn2[C@@H]1O[C@H](CO)[C@@H](O)[C@@H]1O,18.4% (inactive),114%,1.01 (inactive),1.36% (inactive),-2.76% (inactive),1.02 (inactive),0.3% (inactive),2.3%,-0.6% (inactive),12.6% (active),106% (active),-2% (inactive),38% (inactive),17.2% (inactive),19.4% (inactive),–,–,–,–
COc1cc(-c2ccc(=O)[nH]n2)ccc1OC(F)F,107% (inactive) and 103% (inactive) and 31.7% (inactive),78.6% and 72.5%,0.99 (inactive),-2.77% (inactive),-0.87% (inactive),0.94 (inactive),2% (inactive),0.9%,0.6% (inactive),-6.05% (inactive),99.9% (active),11.6% (inactive),-6.7% (inactive),11.4% (inactive),4.45% (inactive),–,–,-0.623 (inactive),–
CCN1CCCC1CNC(=O)c1cc(S(=O)(=O)CC)c(N)cc1OC (stereo unspecified),79.8% (inactive),68.8%,1.05 (inactive),0.4% (inactive),-4.72% (inactive),1.01 (inactive),-0.8% (inactive),-0.8%,0% (inactive),-1.8% (inactive),-11.8% (inactive),-4.7% (inactive),-1.4% (inactive),1.7% (inactive),-1.4% (inactive),-3% (inactive),0.9 (inactive),-0.283 (inactive),–
O=C(NCCN1CCOCC1)c1ccc(Cl)cc1,153% (inactive) and 134% (inactive),108% and 80.7%,1.03 (inactive),5.94% (inactive),8.37% (inactive),0.99 (inactive),0.1% (inactive),0.4%,-2.6% (inactive),-7.6% (inactive),6% (inactive),0.4% (inactive),-2.6% (inactive),35.1% (inactive),-7.9% (inactive),-6% (inactive),0.9 (inactive),-0.561 (inactive),–
Cc1cccc(C)c1NC(=O)C(C)N (stereo unspecified),112% (inactive) and 108% (inactive),79.8% and 73.3%,1.05 (inactive),-5.15% (inactive),-3.95% (inactive),1 (inactive),0.2% (inactive),1.2%,0.2% (inactive),-2.3% (inactive),-7.9% (inactive),-0.6% (inactive),-4.1% (inactive),0.1% (inactive),-5.7% (inactive),-5% (inactive),1 (inactive),-0.227 (inactive),–
c1cnc(N2CCN(Cc3ccc4c(c3)OCO4)CC2)nc1,105% (inactive) and 100% (inactive) and 31.2% (inactive),78.5% and 71.3% and 101%,1.01 (inactive),-5.94% (inactive),-0.87% (inactive),0.96 (inactive),0.7% (inactive),4.1%,1% (inactive),-13.4% (inactive),-4.5% (inactive),10.3% (inactive),4.13% (inactive),-7.2% (inactive),-20% (inactive),-1% (inactive),1 (inactive),-0.0568 (inactive),–
CN(C)CC[C@@H](c1ccc(Br)cc1)c1ccccn1,84.6% (inactive),70.1%,1.07 (inactive),-2.77% (inactive),-3.18% (inactive),0.87 (inactive),1.1% (inactive),-0.3%,81.9% (active),-41.6% (inactive),-18.3% (inactive),1.6% (inactive),27.2% (inactive),30.9% (inactive),10.2% (inactive),0% (inactive),1 (inactive),-0.605 (inactive),–
CC(=O)[C@]1(O)Cc2c(O)c3c(c(O)c2[C@@H](O[C@H]2C[C@H](N)[C@H](O)[C@H](C)O2)C1)C(=O)c1ccccc1C3=O,-0.405% (inactive) and 0.045% (active),2.19% and 69.5%,0.31 (active),0.4% (inactive),14.5% (inactive),0.67 (active),18.6% (active),94.8%,-1.8% (inactive),84% (active),85.6% (active),-0.2% (inactive),68.9% (active),84.7% (active),85.5% (active),-1% (inactive),0.8 (active),1.07 (inactive),–
CCC(=O)O[C@]1(C(=O)SCF)[C@H](C)C[C@H]2[C@@H]3C[C@H](F)C4=CC(=O)C=C[C@]4(C)[C@@]3(F)[C@@H](O)C[C@@]21C,82.3% (inactive) and 83.8% (inactive),68.2% and 100%,1 (inactive),5.94% (inactive),5.29% (inactive),1.02 (inactive),0.9% (inactive),2.7%,0.4% (inactive),-30.2% (inactive),-19.4% (inactive),9.8% (inactive),6.27% (inactive),39.6% (inactive),-7.2% (inactive),–,–,–,–
Oc1ccc(C2CNCCc3c2cc(O)c(O)c3Cl)cc1 (stereo unspecified),97.3% (inactive) and 13% (inactive),74.7% and 61%,0.73 (active),-1.98% (inactive),-7.03% (inactive),0.87 (inactive),1.1% (inactive),7.9%,5.4% (inactive),66.2% (active),42.2% (active),1% (inactive),50.2% (active),50.9% (active),29.6% (inactive),-3% (inactive),0.9 (inactive),0.0254 (inactive),–
O=C(O)CCNC(=O)c1ccc(N=Nc2ccc(O)c(C(=O)O)c2)cc1,105% (inactive) and 63.3% (inactive),90.8% and 75.1%,0.93 (inactive),-2.84% (inactive),1.97% (inactive),0.94 (inactive),0.8% (inactive),0.3%,5.4% (inactive),5.2% (inactive),11.5% (inactive),1.6% (inactive),6.1% (inactive),57.8% (active),6.7% (inactive),–,–,–,inactive
